# Laboratory results reported in the supplement of paper PMC8728848.
# About 410 targets per protein were measured; listed, in parts, are those with the strongest signals and a random draw of the rest.
# B1: XTP3-B-MRH1 (Homo sapiens), Q96DZ1 (protein)
# chain: LLEPLFKQSSCSYRIESYWTYEVCHGKHIRQYHEEKETGQKINIHEYYLGNMLAKNLLFEKEREAEEKEKSNEIPTKNIEGQMTPYYPVGMGNGTPCSLKQNRPRSSTVMYICHPESKHEILSVAEVTTCEYEVVILTPLLCSHPKYRFRA
# Experiments:
# Experiment in all cases: glycan array binding signal (z-score within array); higher = stronger binding
# Settings in all cases: glycan notation: IUPAC condensed, linker removed
# [1] = molecular target: Fuc(a1-2)Gal(b1-3)[Fuc(a1-4)]GlcNAc(b1-2)Man(a1-3)[Fuc(a1-2)Gal(b1-3)[Fuc(a1-4)]GlcNAc(b1-2)Man(a1-6)]Man(b1-4)GlcNAc(b1-4)[Fuc(a1-6)]GlcNAc(b1-4)[Fuc(a1-6)]GlcNAc
# Summary of the method: (§1)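 The binding signal is a Z-score computed within each array. Data were drawn from 3228 arrays in the Consortium for Functional Glycomics database, restricted to those with a known protein sequence. Scores were averaged over arrays of the same protein sequence at different concentrations or buffers, and over linkers, and negative values can be taken as non-binding.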
# [2] = molecular target: Fuc(a1-2)Gal(b1-3)[Fuc(a1-4)]GlcNAc(b1-3)[Gal(b1-4)GlcNAc(b1-6)]Gal(b1-4)Glc
# Summary of the method: as §1
# [3] = molecular target: Fuc(a1-2)Gal(b1-4)Fuc(a1-3)]GlcNAc(b1-2)Man(a1-3)[Fuc(a1-2)Gal(b1-4)[Fuc(a1-3)]GlcNAc(b1-2)Man(a1-6)]Man(b1-4)GlcNAc(b1-4)GlcNAc
# Summary of the method: as §1
# [4] = molecular target: Fuc(a1-2)Gal(b1-4)[Fuc(a1-3)]GlcNAc(b1-3)Gal(b1-4)[Fuc(a1-3)]GlcNAc
# Summary of the method: as §1
# [5] = molecular target: Fuc(a1-2)[Gal(a1-3)]Gal(b1-3)GlcNAc(b1-2)Man(a1-3)[Fuc(a1-2)[Gal(a1-3)]Gal(b1-3)GlcNAc(b1-2)Man(a1-6)]Man(b1-4)GlcNAc(b1-4)[Fuc(a1-6)]GlcNAc
# Summary of the method: as §1
# [6] = molecular target: Fuc(a1-2)[Gal(a1-3)]Gal(b1-4)GlcNAc(b1-3)[Fuc(a1-2)[Gal(a1-3)]Gal(b1-4)GlcNAc(b1-6)]GalNAc
# Summary of the method: as §1
# [7] = molecular target: Fuc(a1-2)[GalNAc(a1-3)]Gal(b1-3)GalNAc(b1-3)Gal(a1-4)Gal(b1-4)Glc
# Summary of the method: as §1
# [8] = molecular target: Fuc(a1-2)[GalNAc(b1-3)]Gal
# Summary of the method: as §1
# [9] = molecular target: Fuc(a1-3)[Gal(b1-4)]GlcNAc(b1-3)Gal(b1-4)[Fuc(a1-3)]GlcNAc
# Summary of the method: as §1
# [10] = molecular target: Fuc(b1-3)GlcNAc
# Summary of the method: as §1
# [11] = molecular target: Gal(a1-3)Gal(b1-3)[Fuc(a1-4)]GlcNAc(b1-2)Man(a1-3)[Gal(a1-3)Gal(b1-3)[Fuc(a1-4)]GlcNAc(b1-2)Man(a1-6)]Man(b1-4)GlcNAc(b1-4)GlcNAc
# Summary of the method: as §1
# [12] = molecular target: Gal(a1-3)[Gal(a1-4)]Gal(b1-4)GlcNAc
# Summary of the method: as §1
# [13] = molecular target: Gal(b1-3)GlcNAc(b1-3)Gal(b1-4)GlcNAc(b1-2)Man(a1-3)[Gal(b1-3)GlcNAc(b1-3)Gal(b1-4)GlcNAc(b1-2)Man(a1-6)]Man(b1-4)GlcNAc(b1-4)GlcNAc
# Summary of the method: as §1
# [14] = molecular target: Gal(b1-3)[Fuc(a1-4)]GlcNAc(b1-2)Man(a1-3)[Gal(b1-3)[Fuc(a1-4)]GlcNAc(b1-2)Man(a1-6)]Man(b1-4)GlcNAc(b1-4)[Fuc(a1-6)]GlcNAc
# Summary of the method: as §1
# [15] = molecular target: Gal(b1-3)[GlcNAc(b1-6)]GalNAc
# Summary of the method: as §1
# [16] = molecular target: Gal(b1-4)GalNAc(a1-3)[Fuc(a1-2)]Gal(b1-4)GlcNAc
# Summary of the method: as §1
# [17] = molecular target: Gal(b1-4)GlcNAc(b1-2)Man(a1-3)[Gal(b1-4)GlcNAc(b1-2)Man(a1-6)]Man(b1-4)GlcNAc(b1-4)[Fuc(a1-6)]GlcNAc
# Summary of the method: as §1
# [18] = molecular target: Gal(b1-4)GlcNAc(b1-2)[Gal(b1-4)GlcNAc(b1-6)]Man(a1-6)[Gal(b1-4)GlcNAc(b1-2)Man(a1-3)]Man(b1-4)GlcNAc(b1-4)[Fuc(a1-6)]GlcNAc
# Summary of the method: as §1
# [19] = molecular target: Gal(b1-4)GlcNAc(b1-3)Gal(b1-4)GlcNAc
# Summary of the method: as §1
# [20] = molecular target: Gal(b1-4)GlcNAc(b1-3)Gal(b1-4)GlcNAc(b1-2)Man(a1-3)[Gal(b1-4)GlcNAc(b1-3)Gal(b1-4)GlcNAc(b1-2)Man(a1-6)]Man(b1-4)GlcNAc(b1-4)GlcNAc
# Summary of the method: as §1
# [21] = molecular target: Gal(b1-4)GlcNAc(b1-3)Gal(b1-4)GlcNAc(b1-3)Gal(b1-4)GlcNAc(b1-3)Gal(b1-4)GlcNAc(b1-3)Gal(b1-4)GlcNAc(b1-3)Gal(b1-4)GlcNAc(b1-2)Man(a1-3)[Gal(b1-4)GlcNAc(b1-3)Gal(b1-4)GlcNAc(b1-3)Gal(b1-4)GlcNAc(b1-3)Gal(b1-4)GlcNAc(b1-3)Gal(b1-4)GlcNAc(b1-3)Gal(b1-4)GlcNAc(b1-2)Man(a1-6)]Man(b1-4)GlcNAc(b1-4)GlcNAc
# Summary of the method: as §1
# [22] = molecular target: Gal(b1-4)GlcNAc(b1-3)Gal(b1-4)GlcNAc(b1-3)[Gal(b1-4)GlcNAc(b1-3)Gal(b1-4)GlcNAc(b1-6)]GalNAc
# Summary of the method: as §1
# [23] = molecular target: Gal(b1-4)GlcNAc(b1-3)GalNAc
# Summary of the method: as §1
# [24] = molecular target: Gal3S6S(b1-4)GlcNAc6S
# Summary of the method: as §1
# [25] = molecular target: GalNAc(a1-3)GalNAc
# Summary of the method: as §1
# [26] = molecular target: GalNAc3S(b1-4)GlcNAc3S
# Summary of the method: as §1
# [27] = molecular target: GalNAc4S6S(b1-4)GlcNAc
# Summary of the method: as §1
# [28] = molecular target: Glc(a1-6)Glc(a1-6)Glc
# Summary of the method: as §1
# [29] = molecular target: GlcA(b1-6)Gal
# Summary of the method: as §1
# [30] = molecular target: GlcA3S(b1-3)Gal(b1-4)GlcNAc(b1-3)Gal(b1-4)Glc
# Summary of the method: as §1
# [31] = molecular target: GlcNAc(a1-4)Gal(b1-4)GlcNAc(b1-3)Gal(b1-4)GlcNAc
# Summary of the method: as §1
# [32] = molecular target: GlcNAc(b1-3)Gal(b1-4)GlcNAc
# Summary of the method: as §1
# [33] = molecular target: GlcNAc(b1-3)Gal(b1-4)GlcNAc(b1-2)Man(a1-3)[GlcNAc(b1-3)Gal(b1-4)GlcNAc(b1-2)Man(a1-6)]Man(b1-4)GlcNAc(b1-4)[Fuc(a1-6)]GlcNAc
# Summary of the method: as §1
# [34] = molecular target: GlcNAc(b1-3)Gal(b1-4)GlcNAc(b1-3)Gal(b1-4)GlcNAc(b1-2)Man(a1-3)[GlcNAc(b1-3)Gal(b1-4)GlcNAc(b1-3)Gal(b1-4)GlcNAc(b1-2)Man(a1-6)]Man(b1-4)GlcNAc(b1-4)GlcNAc
# Summary of the method: as §1
# [35] = molecular target: GlcNAc(b1-3)Gal(b1-4)GlcNAc(b1-3)Gal(b1-4)GlcNAc(b1-3)Gal(b1-4)GlcNAc(b1-2)Man(a1-3)[GlcNAc(b1-3)Gal(b1-4)GlcNAc(b1-3)Gal(b1-4)GlcNAc(b1-3)Gal(b1-4)GlcNAc(b1-2)Man(a1-6)]Man(b1-4)GlcNAc(b1-4)[Fuc(a1-6)]GlcNAc
# Summary of the method: as §1
# [36] = molecular target: Kdn(a2-3)Gal(b1-4)GlcNAc
# Summary of the method: as §1
# [37] = molecular target: Neu5Ac(a2-3)Gal
# Summary of the method: as §1
# [38] = molecular target: Neu5Ac(a2-3)Gal(b1-3)GalNAc(b1-3)Gal(a1-4)Gal(b1-4)Glc
# Summary of the method: as §1
# [39] = molecular target: Neu5Ac(a2-3)Gal(b1-3)GlcNAc(b1-3)Gal(b1-4)GlcNAc
# Summary of the method: as §1
# [40] = molecular target: Neu5Ac(a2-3)Gal(b1-3)GlcNAc(b1-6)GalNAc
# Summary of the method: as §1
# [41] = molecular target: Neu5Ac(a2-3)Gal(b1-4)GlcNAc(b1-3)Gal(b1-4)GlcNAc(b1-3)GalNAc
# Summary of the method: as §1
# [42] = molecular target: Neu5Ac(a2-3)Gal(b1-4)[Fuc(a1-3)]GlcNAc
# Summary of the method: as §1
# [43] = molecular target: Neu5Ac(a2-3)Gal(b1-4)[Fuc(a1-3)]GlcNAc(b1-3)Gal(b1-4)[Fuc(a1-3)]GlcNAc(b1-3)Gal(b1-4)[Fuc(a1-3)]GlcNAc
# Summary of the method: as §1
# [44] = molecular target: Neu5Ac(a2-3)Gal(b1-4)[Fuc(a1-3)]GlcNAc(b1-3)GalNAc
# Summary of the method: as §1
# [45] = molecular target: Neu5Ac(a2-3)[Neu5Ac(a2-6)]GalNAc
# Summary of the method: as §1
# [46] = molecular target: Neu5Ac(a2-6)Gal(b1-4)GlcNAc(b1-2)Man
# Summary of the method: as §1
# [47] = molecular target: Neu5Ac(a2-6)Gal(b1-4)GlcNAc(b1-2)Man(a1-3)[Gal(b1-4)GlcNAc(b1-2)Man(a1-6)]Man(b1-4)GlcNAc(b1-4)GlcNAc
# Summary of the method: as §1
# [48] = molecular target: Neu5Ac(a2-8)Neu5Ac(a2-3)Gal(b1-3)GalNAc(b1-4)[Neu5Ac(a2-3)]Gal(b1-4)Glc
# Summary of the method: as §1
# [49] = molecular target: Neu5Ac(a2-8)Neu5Ac(a2-3)[Gal(b1-3)GalNAc(b1-4)]Gal(b1-4)Glc
# Summary of the method: as §1
# [50] = molecular target: Neu5Ac(a2-8)Neu5Ac(a2-8)Neu5Ac(a2-8)Neu5Ac(a2-3)[GalNAc(b1-4)]Gal(b1-4)Glc
# Summary of the method: as §1
binder,measurement,setting,value
B1,glycan array binding signal (z-score),[1],0.479
same,glycan array binding signal (z-score),[2],0.735
same,glycan array binding signal (z-score),[3],3.43
same,glycan array binding signal (z-score),[4],0.249
same,glycan array binding signal (z-score),[5],-0.029
same,glycan array binding signal (z-score),[6],0.358
same,glycan array binding signal (z-score),[7],-0.49
same,glycan array binding signal (z-score),[8],-1.01
same,glycan array binding signal (z-score),[9],4.25
same,glycan array binding signal (z-score),[10],0.382
same,glycan array binding signal (z-score),[11],-0.237
same,glycan array binding signal (z-score),[12],-0.853
same,glycan array binding signal (z-score),[13],0.941
same,glycan array binding signal (z-score),[14],-0.731
same,glycan array binding signal (z-score),[15],-0.389
same,glycan array binding signal (z-score),[16],-0.41
same,glycan array binding signal (z-score),[17],-0.184
same,glycan array binding signal (z-score),[18],1.61
same,glycan array binding signal (z-score),[19],2.97
same,glycan array binding signal (z-score),[20],3.79
same,glycan array binding signal (z-score),[21],0.082
same,glycan array binding signal (z-score),[22],1.07
same,glycan array binding signal (z-score),[23],-0.205
same,glycan array binding signal (z-score),[24],-0.392
same,glycan array binding signal (z-score),[25],3.12
same,glycan array binding signal (z-score),[26],3.07
same,glycan array binding signal (z-score),[27],-0.682
same,glycan array binding signal (z-score),[28],-0.837
same,glycan array binding signal (z-score),[29],0.841
same,glycan array binding signal (z-score),[30],-0.47
same,glycan array binding signal (z-score),[31],-0.549
same,glycan array binding signal (z-score),[32],-0.824
same,glycan array binding signal (z-score),[33],-0.235
same,glycan array binding signal (z-score),[34],2.48
same,glycan array binding signal (z-score),[35],4.18
same,glycan array binding signal (z-score),[36],-0.086
same,glycan array binding signal (z-score),[37],-0.797
same,glycan array binding signal (z-score),[38],-0.636
same,glycan array binding signal (z-score),[39],0.189
same,glycan array binding signal (z-score),[40],-0.811
same,glycan array binding signal (z-score),[41],3.41
same,glycan array binding signal (z-score),[42],-0.083
same,glycan array binding signal (z-score),[43],-0.381
same,glycan array binding signal (z-score),[44],2.68
same,glycan array binding signal (z-score),[45],0.205
same,glycan array binding signal (z-score),[46],1.44
same,glycan array binding signal (z-score),[47],-0.887
same,glycan array binding signal (z-score),[48],-1.01
same,glycan array binding signal (z-score),[49],2.49
same,glycan array binding signal (z-score),[50],1.37
